In PubChem BioAssay (NCI):
This is part of a sample that, as a whole, favours compounds with a hit. Of some 79,000 tested, about 15% had one in any assay. Unmarked numbers belong to inactive results. Active and inactive are the calls of the source. No stated cut-off is given here; in the data, active means growth inhibition above about 70%; inactive means the rest.

Columns and labels:
[1] = NCI Yeast Anticancer Drug Screen. Data for the rad50 strain (AID 155);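 further: 0% = growth of vehicle-only cultures of the same strain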; details: S. cerevisiae rad50 strain growth inhibition; at 50.0 µM; active compounds read high
Method in brief: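 Inhibition values express reduced yeast growth in compound-treated cultures relative to vehicle-treated controls.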

[2] = NCI Yeast Anticancer Drug Screen. Data for the mec2-1 strain (AID 157); details: S. cerevisiae mec2-1 strain, at 50.0 µM, active compounds read high
Method in brief: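 Using mec2-1 yeast: add compound, measure growth, express inhibition versus vehicle-treated cultures.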

[3] = NCI Yeast Anticancer Drug Screen. Data for the sgs1 mgt1 strain (AID 161);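 further: 0% = growth of cultures given vehicle only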; details: S. cerevisiae sgs1 mgt1 strain, at 50.0 µM, active compounds read high
Method in brief: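 Compounds are added to genetically altered yeast, and growth is compared with cultures given vehicle alone to give percent inhibition.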

[4] = NCI Yeast Anticancer Drug Screen. Data for the cln2 rad14 strain (AID 165);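 further: 0% = growth equal to vehicle treated cultures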; details: S. cerevisiae cln2 rad14 strain, at 50.0 µM, active compounds read high
Method in brief: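 Yeast strain cln2 rad14, bearing defects in cell cycle control and DNA repair, serves as the test system; values reflect growth inhibition compared with vehicle.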

[5] = NCI Yeast Anticancer Drug Screen. Data for the bub3 strain (AID 167); details: S. cerevisiae bub3 mutant strain, at 50.0 µM, active compounds read high
Method in brief: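 Steps: expose the mutant yeast strain to compound; grow alongside vehicle-treated cultures; measure growth; express inhibition against the vehicle cultures.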

[6] = NCI Yeast Anticancer Drug Screen. Data for the mlh1 rad18 strain (AID 175); details: S. cerevisiae mlh1 rad18 strain growth inhibition; at 50.0 µM; active compounds read high
Method in brief: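 Steps: expose repair-defective yeast to compound; measure growth; express inhibition against vehicle-treated controls.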

SMILES	growth inhibition [1]	growth inhibition [2]	growth inhibition [3]	growth inhibition [4]	growth inhibition [5]	growth inhibition [6]
CC1CCCC(C(O)(C(=O)O)C2CCCCC2)C1 (configuration not stated)	23.2%	12.6%	22.4%	13.1%	13.1%	26.6%
O=c1c2c(sc3ccccc13)CCC2	1.95%	18.6%	-1.55%	46.9%	-11.8%	-0.9%
Cc1cc(NC(=O)CCc2ccc(N3C(N)=NC(N)=NC3(C)C)cc2)ccc1S(=O)(=O)O	38.1%	-5.55%	8.05%	-14.4%	2.05%	-5.55%
COc1ccc(C(=O)/C=C/c2ccc(OCCCOc3ccc(/C=C/C(=O)c4ccc(OC)cc4)cc3)cc2)cc1	-7.3%	-19.9%	3.6%	-24.6%	-19.9%	-27.4%
N=C(N)Sc1cc(O)c2ccccc2c1O	-33%	-6.45%	-28.1%	-45.8%	4.1%	-2%
O=C1C(CN2CCCCC2)CCC1CN1CCCCC1 (configuration not stated)	23.9%	15%	30.8%	9.95%	14.1%	51.5%
CC1=C(O)CC(=O)C1	-14%	-8.8%	-6.9%	0.2%	6.4%	-9.45%
C(=C\CSc1ccccn1)/CSc1ccccn1	50%	6.4%	56.6%	18.6%	49.4%	25%
CCCCCCCCCCCCOC(=O)CSC#N	-5.65%	-38%	-31.9%	-67.5%	-39.6%	-14.1%
O=CC(=O)c1ccc(Cl)cc1	1.9%	5.5%	8.4%	31.1%	-9.5%	14.8%
C[N+](C)(CCO)CCO	3.15%	-8%	-8.5%	14.8%	0.85%	13.1%
Cc1cc2ccccc2[nH]1	33.9%	-15.3%	-3.65%	3.1%	2.75%	10%
CCOC(=O)C1=C(C(=O)c2ccc(OC)cc2)C(c2ccc(OC)c(OC)c2)C(C(=O)c2ccc(OC)cc2)=C(C(=O)OCC)N1	-44.4%	-20%	-32.2%	-24.6%	-23%	-18.8%
NS(=O)(=O)c1ccc(C(=O)O)s1	-12.1%	-11.2%	-10.3%	-11%	11.6%	-18.1%
COc1ccc(C23OCN(c4ccccc4)C2(c2ccc(OC)cc2)c2ccccc2N3C)cc1 (configuration not stated)	4.15%	-6.85%	-25.4%	-0.25%	-2.25%	11.3%
Cc1cc(NC(=S)Nc2ccccc2)c(NC(=S)Nc2ccccc2)cc1C	2.1%	-25.2%	1.55%	6.7%	3.2%	3.2%
COc1ccc(C2=NC(C)(C)CO2)cc1C	-23.1%	-4.15%	3.6%	-17.9%	21.1%	20.5%
CCCCCCCCCCn1cnc2c(=O)[nH]c(N)nc21	1.85%	2.75%	9.7%	-0.25%	2.8%	-4.85%
CC(O)c1cccc(NC(=O)NC(C)(C)C)c1 (configuration not stated)	0.6%	3.05%	-5%	-74%	10.8%	-6%
O=C(Cc1nc2ccccc2nc1CC(=O)c1cccnc1)c1cccnc1	6.45%	18.4%	16.1%	23.1%	-3.55%	25.9%
Nc1nc(-c2ccncc2)cc(-c2cc(-c3ccncc3)nc(N)n2)n1	-7.7%	-0.25%	-8.65%	-21.9%	-12.3%	10.3%

SMILES	growth inhibition [1]	growth inhibition [2]	growth inhibition [3]	growth inhibition [4]	growth inhibition [5]	growth inhibition [6]
O=c1[nH]/c(=C/c2ccc3c(c2)OCO3)c(=O)[nH]/c1=C/c1ccc2c(c1)OCO2	-24.2%	-20%	-22.8%	-13%	-34.4%	20.2%
NC(=O)C(Cc1ccccc1Cl)c1ccccc1 (configuration not stated)	-7.6%	-2.9%	-2.75%	-43%	-8.35%	12.7%
CN(CC#N)[C@H]1CCC[C@]1(O)C#C[Si](C)(C)c1ccccc1	9.15%	-19.8%	19.1%	30.9%	9.05%	1.55%
C[N+]12C=CC=C1C(N1CCCC1)c1sc(-c3ccc(Cl)cc3)cc12 (configuration not stated)	7.9%	-11.3%	22%	7.3%	0.55%	16.4%
CCC(=O)Nc1cc(Cl)ccc1C	46.6%	31.4%	26.3%	23.4%	9.25%	26.3%
Clc1cccc2c(SCCCCCSc3c4ccccc4nc4c(Cl)cccc34)c3ccccc3nc12	-3.45%	-8.9%	-22.4%	-33.5%	-23.9%	-24.6%
CCc1nc(N)nc(N)c1-c1ccc2c(c1)nnn2CCc1ccccc1	11.2%	0.1%	3.6%	10.7%	5.05%	16.1%
CN(C)C(=O)Nc1ccc2c(c1)OCO2	0.8%	8.6%	-1.4%	-31.9%	-13.2%	9.45%
Cc1occc1C(=S)Nc1ccc(Cl)c(OCC(=O)OC(C)(C)C)c1	49%	50.6%	49.2%	40.2%	46.6%	38.9%
CC(C)(C)CC(C)(C)Nc1ccc(C(N)=O)cc1	-2.35%	15.2%	-20.9%	-8.2%	7.7%	9.6%
O=[N+]([O-])C(C(Cl)=C(Cl)Cl)=C(N1CCCCC1)N1CCCCC1	-48.2%	-19.5%	-13.1%	-22.1%	-19.4%	-13.9%
CCc1cccc(CC)c1NC(=O)c1ccccc1Br	2.5%	1.85%	15.7%	16.3%	-0.05%	21.2%
COC(=O)C1(C(=O)OC)C/C(C)=C(/C)SCCCS1	-12.7%	-5.6%	-14.8%	19.9%	-23.1%	-26.4%
CCSC(=S)S	-0.35%	-23%	-12.2%	7.15%	0.25%	-0.3%
C[C@H]1CC[C@@]2(OC1)O[C@H]1C[C@H]3[C@@H]4CC[C@@H]5C[C@@H](OC6OC(CO)C(O)C(O)C6OC6OC(CO)C(O)C(O)C6O)CC[C@]5(C)[C@H]4CC[C@]3(C)[C@H]1[C@@H]2C (some centres not stated)	54.2%	68.4%	37.8%	19.3%	-16.2%	90.5% (active)
O=c1c2ccccc2c2cc3nc4ccc([N+](=O)[O-])cc4c(=O)n3c3cccc1c23	-0.15%	-2.65%	-15.7%	6.15%	-4.9%	-10.4%
CCOC(=O)c1nc2ccc(C(F)(F)F)cc2[nH]c1=O	-23.9%	-14.2%	-17.4%	-47.2%	-11.8%	-10%
S=C(c1ccccc1Cl)N1CCOCC1	18.2%	-22.2%	14.7%	17.1%	20.1%	13.8%
COC1=C(N)C(=O)c2ccc(-c3ccccn3)nc2C1=O	89.7% (active)	92.3% (active)	86.8% (active)	89.8% (active)	81.8% (active)	92.9% (active)
COc1cc(CCC(C)=O)ccc1OC(=O)c1c(-c2c(F)cccc2Cl)noc1C	1.85%	-12.2%	14.3%	19.3%	10.3%	3.5%
CCOc1ccccc1NC(=O)/C=C1\NC(=O)CS1	-8.55%	-14.4%	27.2%	11.3%	-5.65%	40.4%
